According to PubChem BioAssay AID720707 (National Center for Advancing Translational Sciences (NCATS), 2013):
About 270 (0.075%) of roughly 360,000 compounds were called active. Calls follow the shape of the dose curve; as a rule, active = well fitted activation curve with a large enough effect; inconclusive = small, poorly fitted or top-dose-only effect; inactive = no such curve, though single readings can be large or run the other way. For the sample, actives were picked, then their nearest neighbours and some compounds at random.
Also: nearly all actives have a fitted effect of over 60% in size.
Potency is read from the fitted curve at half-maximal effect.

These molecules were tested against Rap guanine nucleotide exchange factor 3 (Homo sapiens) (UniProt O95398) (assay: qHTS for Agonist of cAMP-regulated guanine nucleotide exchange factor 3 (EPAC1): primary screen). Details: biochemical assay; series mostly up to 154 µM; activation: at the top concentration.
Sequence of Rap guanine nucleotide exchange factor 3 (Homo sapiens) (O95398 whole entry, looked up): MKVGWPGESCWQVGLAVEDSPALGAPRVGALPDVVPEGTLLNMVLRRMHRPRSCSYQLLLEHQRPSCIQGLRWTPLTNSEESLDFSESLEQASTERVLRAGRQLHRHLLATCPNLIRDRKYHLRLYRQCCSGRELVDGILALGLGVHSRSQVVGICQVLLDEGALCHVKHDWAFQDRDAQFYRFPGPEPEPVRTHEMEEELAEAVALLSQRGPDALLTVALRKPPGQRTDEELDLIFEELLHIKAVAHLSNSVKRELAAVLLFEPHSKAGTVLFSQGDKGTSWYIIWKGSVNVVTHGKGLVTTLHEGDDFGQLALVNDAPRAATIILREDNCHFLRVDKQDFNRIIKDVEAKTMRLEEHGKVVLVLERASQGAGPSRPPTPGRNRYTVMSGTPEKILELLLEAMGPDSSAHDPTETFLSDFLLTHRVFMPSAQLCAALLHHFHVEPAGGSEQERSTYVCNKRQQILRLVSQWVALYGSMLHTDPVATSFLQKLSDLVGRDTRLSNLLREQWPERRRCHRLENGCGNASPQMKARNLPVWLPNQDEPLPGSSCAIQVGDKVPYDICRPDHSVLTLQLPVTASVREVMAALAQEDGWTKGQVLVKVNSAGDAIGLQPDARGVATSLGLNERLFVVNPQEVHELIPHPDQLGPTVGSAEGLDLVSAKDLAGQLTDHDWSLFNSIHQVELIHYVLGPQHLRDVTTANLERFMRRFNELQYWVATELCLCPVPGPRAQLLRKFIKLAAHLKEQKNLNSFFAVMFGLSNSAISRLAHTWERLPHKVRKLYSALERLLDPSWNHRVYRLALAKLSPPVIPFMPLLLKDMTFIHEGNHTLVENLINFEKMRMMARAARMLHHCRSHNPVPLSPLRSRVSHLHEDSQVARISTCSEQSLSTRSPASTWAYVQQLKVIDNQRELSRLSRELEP
Excerpt: In multi-cellular eukaryotic organisms, the effects of cAMP are transduced by two ubiquitously-expressed intracellular cAMP receptors, the classic protein kinase A/cAMP-dependent protein kinase (PKA/cAPK) and the more recently discovered exchange protein directly activated by cAMP/cAMP-regulated guanine nucleotide exchange factor (EPAC/cAMP-GEF). Both PKA and EPAC are ubiquitously expressed in all tissues, and an increase in intracellular cAMP levels will lead to the activation of both PKA and EPAC. Therefore, careful dissections of the individual role and relative contribution of EPAC and PKA within the overall cAMP signaling in various model systems are critical for further elucidating the mechanism of cAMP signaling. To date no EPAC-specific antagonists and agonist, as well as isoform-specific agonists have been reported, and developing EPAC-specific pharmacological probes to determine the physiological functions that EPAC play in the overall cAMP-mediated signaling remains a major challenge within the research field. Furthermore, identified regulators of EPAC may lead to new mechanism-based therapeutic strategies specifically targeting the EPAC / cAMP-signaling components as EPAC has been implicated to play important roles in major human pathological conditions such as diabetes, heart disease, and cancer.
This qHTS will be used to screen the Molecular Libraries Small Molecule Repository (MLSMR) as a concentration-titration series using the NCGC unique quantitative screening (qHTS) platform to find activators for EPAC1. In addition, this assay will also be used as a counterscreen for the EPAC2 qHTS. This fluorescent based assay is developed and validated for EPAC1 that measures exchange using EPAC effector Rap1 complex with BODIPY-GDP, a GDP analog with a tethered fluorophores. Activators are identified by monitoring the change in fluorescence signal as the exchanged free BODIPY-GDP has a reduced fluorescence compared to Rap1-bound BODIPY-GDP. Increase in signal (activation) is the desired outcome for the EPAC1 agonist while no activity in this assay is desired for the EPAC2 agonist counterscreen.
[1] de Rooij, J., Zwartkruis, F. J., Verheijen, M. H., Cool, R. H., Nijman, S. M., Wittinghofer, A., and Bos, J.L. (1998) Nature 396, 474-477
NIH Chemical Genomics Center [NCGC]
NIH Molecular Libraries Probe Centers Network [MLPCN]
Assay Submitter (PI): Xiaodong Cheng, The University of Texas Medical Branch
Briefly, three uL of reagents (100 nM EPAC1, 250 nM RAP1B-BODIPY-GDP, 50 uM GDP) were dispensed into a 1536-well Greiner black solid-bottom medium binding assay plate. Controls and test compounds (23 nL) were transferred to the plate via a Kalypsys pin tool equipped with a 1536-pin array. The plates were centrifuged at 1,000 rpm for 15 seconds followed by 5 minute incubation at room temperature. The assay plates were read at 5 minute intervals for 30 minutes in the ViewLux plate reader using 480nm excitation and 540nm emission filters. The results were normalized to the agonist positive control of 6.5 mM cAMP.
For CCn1cc(CN2CCN(CC(C)(C)C)C(CCO)C2)c2ccccc21 (centres undefined), the “activation” value was -3.98% (inactive). In the case of Cc1ccc(C)c(S(=O)(=O)N2CCCOC2CNC(=O)C(=O)NC2CCCCC2)c1 (centres undefined), the “activation” value is reported as -11% (inactive). For COC(=O)/C=C(\Oc1ccccc1)C1(O)CCCCC1, the “activation” value was -5.2% (inactive). O=C(Nc1cc2c3c(c1)CC(=O)N3CCC2)c1ccccc1F was tested, and the “activation” value was -3.25% (inactive). With CS(=O)(=O)/C(C#N)=C/c1cccn1S(=O)(=O)c1ccc([N+](=O)[O-])cc1 the “activation” value was -9.53% (inactive). In the case of COc1ccccc1N1CCN(S(=O)(=O)CCNC(=O)c2ccc(OC(C)C)cc2)CC1, the “activation” value is reported as 9.05% (inactive). For O=C(O)C1=NN(c2c(F)c(F)cc(F)c2F)C(=O)CC1, the “activation” value was 10.4% (inactive). CCc1cccc(CC)c1N1C(=O)CC(Sc2ccccc2N)C1=O (centres undefined) was tested, and the “activation” value was 8.79% (inactive). With O=C(NC(C(=O)NCCN1CCOCC1)C12CC3CC(CC(C3)C1)C2)C1CCCCC1 (centres undefined) the “activation” value was -4.95% (inactive). In the case of COC(=O)C(Cc1c[nH]c2ccccc12)NC(=O)CCNC(=O)c1ccco1 (centres undefined), the “activation” value is reported as -7.71% (inactive). In the case of O=C(CN1CCc2ccccc2C1)Nc1cccc(S(=O)(=O)N2CCOCC2)c1, the “activation” value is reported as -0.384% (inactive). For CN1C(=O)c2cccc3c(N)ccc(c23)C1=O, the Potency was 126 µM (active). With COc1cccc(C(=O)N2CCC(n3nccc3NC(=O)C3CCOC3)CC2)c1 (centres undefined) the “activation” value was 7.16% (inactive). CCCC(=O)OCC(=O)Nc1cc(Cl)ccc1[N+](=O)[O-] was tested, and the “activation” value was 2.31% (inactive). For CN(CC(=O)Nc1ccccc1[N+](=O)[O-])Cc1ccc(Br)cc1, the “activation” value was -0.157% (inactive). With O=C(NCc1ccco1)c1ccc(CS(=O)(=O)Cc2ccc(F)cc2)o1 the “activation” value was 3.97% (inactive). With Cc1ccc(S(=O)(=O)N(C)C)cc1NC(=O)C1Cc2ccccc2CN1C(=O)c1ccco1 (centres undefined) the “activation” value was -3.3% (inactive). CCCn1c(C)cc(/C=C(\C#N)C(=O)OCC(=O)N(C)c2c(N)n(Cc3ccccc3)c(=O)[nH]c2=O)c1C was tested, and the “activation” value was 5.74% (inactive). In the case of CCN(CC)S(=O)(=O)c1cc([N+](=O)[O-])ccc1NNC(=O)Nc1ccccc1, the “activation” value is reported as 17% (inactive). For CCC(C)NC(=O)Cn1nc(C(F)(F)F)c2c1CCC2 (centres undefined), the “activation” value was -4.09% (inactive). In the case of Cc1ccc(NC(=O)CN(C)C(=O)COC(=O)c2nccnc2N)cc1, the “activation” value is reported as -4.92% (inactive). For COc1ccc(-n2c(SCC(=O)Nc3ccc4c(c3)OCO4)nnc2C(C)N2CCCCC2)cc1 (centres undefined), the “activation” value was 6.7% (inactive). With CO/N=C/c1cn(-c2ccc(Cl)cc2)nn1 the “activation” value was 6.91% (inactive). Cc1cc(C)cc(NC(=O)C(c2ccccc2)N2CCN(CC(=O)N3CCCC3)CC2)c1 (centres undefined) was tested, and the “activation” value was 4.7% (inactive). With O=C(CCN1C(=O)c2ccncc2C1=O)Nc1cc(F)ccc1F the “activation” value was -22% (inactive). CC(=O)c1c(C)[nH]c(C(=O)OCC(=O)Nc2sc3c(c2C#N)CCCC3)c1C was tested, and the “activation” value was 9.31% (inactive). Cc1ccccc1-n1cc(CNC(=O)C2CCC(=O)N(C3CC3)C2)cn1 (centres undefined) was tested, and the “activation” value was 3.43% (inactive). In the case of Cc1nn2c(NCCN(C)C)c3c(nc2c1-c1ccccc1)CCC3, the “activation” value is reported as 1.01% (inactive). For COCC1CCCCN1C(=O)c1cc(COc2ccc(C)c(C)c2)on1 (centres undefined), the “activation” value was -12.2% (inactive). For CC(=O)Oc1ccc(Cn2c(C)c(C(=O)NCc3ccc(C#N)cc3)sc2=O)cc1, the “activation” value was 4.44% (inactive). CCN(CC)c1ccc2oc(=O)c(C)nc2c1 was tested, and the Potency was 100 µM (active). For O=C1CC2(CC(c3ccc(Cl)cc3)=NO2)C(=O)N1c1ccccc1 (centres undefined), the “activation” value was 1.17% (inactive). For CCCCCn1c(SCCC(C)C)nc2c1c(=O)[nH]c(=O)n2C, the “activation” value was -27.6% (inactive). For O=C(O)Cc1csc(NC(=O)CSc2nnnn2-c2ccc(O)cc2)n1, the “activation” value was -13.7% (inactive). For Nc1ccc2nc3c(=O)[nH]c(=S)[nH]c3nc2c1, the Potency was 89.1 µM (active). With CCOC(=O)C1CCCN(C(=O)c2sc3nc(C)nc(N4CCOCC4)c3c2C)C1 (centres undefined) the “activation” value was 0.4% (inactive). COCCn1c(SCC(=O)N2CCCCCC2)nc2c(c1=O)SCC2 was tested, and the “activation” value was 0.332% (inactive). With Cn1cnc([N+](=O)[O-])c1Nc1ccccc1O the “activation” value was -3.09% (inactive). In the case of COc1cccc(-c2ccc3c(c2)S(=O)(=O)c2cccc(C(=O)O)c2C3=O)c1OC, the “activation” value is reported as 9.43% (inactive). CNC(=O)C1CC(=O)N(c2ccc(OCC(=O)Nc3ccccc3C)cc2)C1 (centres undefined) was tested, and the “activation” value was 8.26% (inactive). CCc1c(O)nc(SCC(=O)N2CCCCC2)n(-c2ccccc2C)c1=O was tested, and the “activation” value was 7.38% (inactive). For O=C(NCCC1CCCCN1S(=O)(=O)c1ccc(Cl)cc1)C(=O)NCc1ccco1 (centres undefined), the Potency was 50.1 µM (active). For Cc1cc(OCC(=O)N(C)c2c(N)n(Cc3ccccc3)c(=O)[nH]c2=O)c(C(C)C)cc1Cl, the “activation” value was -0.55% (inactive). With OCCN1CCOCCOCCN(CCO)CCN(CCO)CC1 the “activation” value was 1.4% (inactive). Cc1n[nH]c(=O)c2c1nnn2Cc1ccc(F)cc1 was tested, and the “activation” value was 9.7% (inactive). In the case of Cc1ccc(C(C)C)c(OCc2nnc(SCC(=O)Nc3nccs3)n2C)c1, the “activation” value is reported as -4.53% (inactive). With Cc1cc2nc3c(=O)n(Cc4ccccc4)c(=O)[nH]c3nc2cc1N the Potency was 100 µM (active). CC(C)Cc1nnc(NC(=O)CN2C(=O)NC3(CCCCC3)C2=O)s1 was tested, and the “activation” value was 2.71% (inactive). CC(C)(C)c1ccc(SCCc2ccncc2)cc1 was tested, and the “activation” value was 2.65% (inactive). In the case of CC(C)Oc1ccc(C(=O)NC(C)(C)CO)cc1, the “activation” value is reported as 8.01% (inactive). With Cc1cccc(CCNS(=O)(=O)c2ccc(S(=O)(=O)NC3CCCC3)cc2)c1 the “activation” value was 0.785% (inactive). With Cc1ccc([C@H]2C[C@H](O)[C@@H](n3cc(COC(=O)c4ccccc4)nn3)CN2C(=O)C2CCCCC2)cc1 the “activation” value was -25.7% (inactive). In the case of O=S(=O)(c1ccccc1)c1nc(Cc2ccccc2)oc1N1CCOCC1, the “activation” value is reported as -0.0652% (inactive). With Cc1ccsc1C(=O)N[C@@H](C)c1nnc2ccccn12 the “activation” value was 2.04% (inactive).
